# In PubChem BioAssay AID1463 (National Center for Advancing Translational Sciences (NCATS), 2008):
# Among all 280,000 compounds or so, about 2,600 (0.93%) were called active. About 8% were inconclusive and are not listed. The list comes from a sample in which actives are over-represented; it also holds similar structures and randomly drawn compounds. Values without a mark were called inactive. Calls follow the shape of the dose curve; as a rule, active = well fitted curve in the direction sought with a large enough effect; inconclusive = small, poorly fitted or top-dose-only effect; inactive = flat fitted curve, though single readings scatter.
# Experiment: Counterscreen qHTS for Inhibitors of Tau Fibril Formation, Fluorescence Polarization; also: nearly all actives have a fitted effect of over 55% in size
# Conditions: tau K18 P301L Alexa594 fluorescence, heparin fibrillization; series mostly up to 57.7 µM; activity change, negative = decrease: at the top concentration
# Summary of the method: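 Human tau K18 P301L (15 uM unlabeled, 0.24 uM Alexa 594-labeled) in 100 mM sodium acetate pH 7 with 20 uM heparin, 6 hr at 37 C. ThT 30 uM added, 1 hr ambient; Alexa 594 FP and total fluorescence read at 555/632 nm.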
# % is scaled to controls: 0 for no effect and ±100 for the full control effect; potency is read from the fitted curve at half-maximal effect; tags tell the direction and shape of the fitted curve or compound fluorescence and quenching.
Structure (SMILES),"activity change, negative = decrease",Potency
Cc1cccc(NC(=O)c2ccc(F)c(S(=O)(=O)N(C)C3CCCCC3)c2)c1,-29.8%,
CCOC(=O)c1[nH]c(C)c(CCC(=O)N2CCN(c3ccccc3)CC2)c1C,0.33%,
COc1ccc(NC(=O)c2ccco2)cc1NC(=O)COc1ccc(C)c(C)c1,-16.3%,
C=CCCC(=O)Nc1nc(C)c(-c2csc(Nc3ccc(Cl)cc3)n2)s1,,12.6 µM [quencher] (active)
Cc1cc(C)cc(NC(=S)NCc2ccc(F)cc2)c1,-2.29%,
Cc1ccc(Nc2ccc3cc(S(=O)(=O)N4CCCCC4)ccc3n2)cc1F,,7.08 µM [quencher] (active)
O=C(NCCc1c[nH]c2ccccc12)C(=O)NCC1CCCO1 (stereo unspecified),0.306%,
COc1ccc(OC)c(-c2nc(C(N)=O)c3c(n2)n(-c2ccc4c(c2)OCO4)c(=O)n3C)c1,-6.91%,
COc1ccc(OC)c(NC(=O)C2CCCN(S(=O)(=O)c3ccc4c(c3)CCCC(=O)N4)C2)c1 (stereo unspecified),-14.8%,
CC(=O)Nc1ccc(Nc2c3ccccc3nc3ccccc23)cc1,-25.2%,
COc1ccc(NC(=O)c2c(SC)nsc2SC)cc1,-3.33%,
Cc1ccc(C)c(N2CCN(c3ccc4cc(S(=O)(=O)N5CCC(C)CC5)ccc4n3)CC2)c1,-0.575%,
O=C1c2ccccc2C(=O)N1CCCc1nc(-c2ccccc2)no1,-12.6%,
Nc1ccc(N=Nc2ccccc2Cl)c(N)n1,,15.8 µM [quencher] (active)
CCCC(=O)Nc1ccc(NC(=O)c2sc3ccccc3c2Cl)cc1,-3.72%,
C=C(C)COc1ccc(-c2n[nH]c(C)c2-c2ccccc2OC)c(O)c1,,17.8 µM [quencher] (active)
O=C1c2ccccc2C(=O)N1CCc1nn[nH]n1,4.43%,
O=c1oc2ccccc2cc1-c1csc(Nc2ccc(O)cc2)n1,,14.1 µM [quencher] (active)
CCc1ccccc1NC(=O)N1CCN(C(=O)c2nsc3ccccc23)CC1,-5.01%,
CCCn1c2ccccc2c2cnn(CC(=O)NCC3CCN(Cc4ccc(C)cc4)CC3)c(=O)c21,3.89%,
Cc1ccc(C2c3[nH]c4ccccc4c3CCN2C(=O)c2cccc(C)c2)cc1 (stereo unspecified),-15.6%,
Cc1cc2c(cc1S(=O)(=O)CCC(=O)Nc1ccc(OC(F)(F)F)cc1)OCC(=O)N2,-24.4%,
COc1ccccc1CN1CCC(CNC(=O)c2cnn(-c3ccccc3Cl)c2C2CCN(C(=O)OC(C)(C)C)CC2)CC1,-15.9%,
CCOc1cc(C2C(C(=O)OC)=C(C)NC3=C2C(=O)c2ccccc23)ccc1O (stereo unspecified),,17.8 µM [quencher] (active)
CCc1ccc(CNC(=O)c2ccc(CS(=O)c3ccc(Br)cc3)o2)cc1 (stereo unspecified),-8.58%,
Cc1ccccc1Nc1nn2c(=O)c3ccc(C(=O)NCCc4ccc(Cl)cc4)cc3nc2s1,-23.6%,

Structure (SMILES),"activity change, negative = decrease",Potency
COc1ccc(Br)cc1C1CC(=O)Nc2c1c(C)nn2-c1nc(C)cc(C)n1 (stereo unspecified),2.83%,
COc1ccc(C2Sc3ccccc3NC3=C2C(=O)c2ccccc23)c(OC)c1OC (stereo unspecified),,6.31 µM [quencher] (active)
CCOc1ccc(CCNC(=O)c2ccc3c(c2)sc2nc(-c4ccc(F)cc4)cn23)cc1OCC,-23.8%,
COc1ccc(/C=N/NC(=O)Nc2ccc3nsnc3c2)c(OC)c1,-23.2%,
CCOc1ccc(-c2n[nH]c(C)c2-c2ccccn2)c(O)c1,-5.41%,
COc1ccc(/C=C/C(=O)Nc2ccc3c(c2)OCCO3)cc1OC,-28.9%,
COc1ccccc1-c1ccnc2[nH]n(-c3ccccc3)c(=O)c12,-12.9%,
Cc1ccccc1C(=O)Nc1nnc(S(=O)(=O)N(C)c2ccc(Cl)cc2)s1,-20%,
COc1ccccc1CSc1nc2ccccc2[nH]1,-13.5%,
Cc1cc([N+](=O)[O-])ccc1NC(=O)c1ccc(NC(=O)C(C)C)cc1,-6.04%,
CCOc1ccccc1N(CC)C(=O)c1cc2ccc3cccnc3c2[nH]1,-12.8%,
Cc1nc2cc3c(cc2s1)OCO3,-5.34%,
COc1ccc(Cl)cc1NC(=O)c1oc(C)nc1C,-2.19%,
CCCCS(=O)(=O)c1oc(-c2cccs2)nc1S(=O)(=O)c1ccccc1,-11%,
Cc1ccc(-c2csc(-c3cc(C)on3)n2)cc1,-7.55%,
CCC(=O)N1CCc2cc(Br)cc(S(=O)(=O)CCC(=O)NCCc3ccc(OC)c(OC)c3)c21,-12.6%,
CCOc1ccc(N(C)S(=O)(=O)c2cc(-c3cnc(C)o3)ccc2OC)cc1,-16.6%,
Cc1ccc(S(=O)(=O)Nc2nc3ccccc3s2)cc1[N+](=O)[O-],-10.2%,
Fc1ccc(-c2nn(-c3ccccc3Cl)c3c2cnc2ccccc23)cc1,-24.1%,
Cc1nn(Cc2ccc(F)cc2)c(C)c1NC(=O)c1cc(CC(C)C)on1,-6.55%,
COc1cccc(C(=O)Nc2nc3ccc(S(C)(=O)=O)cc3s2)c1,-24.7%,
COc1ccc(CCNC(=O)c2c3c(nc4ccccc24)C(=O)N(C2CCCCC2)C3)cc1OC,2.98%,
CCc1cnc2c(c1SCC(=O)c1ccccc1)c(=O)n(C)c(=O)n2C,-7.49%,
COc1cc(NC(=O)Cn2nc(-c3ccc(C)c(C)c3)ccc2=O)cc(OC)c1,-3.4%,
O=C(CN1C(=O)COc2ccc(S(=O)(=O)N3CCOCC3)cc21)N1CCN(c2cccc(Cl)c2)CC1,-9.08%,
CCOc1cc(C2C(C(=O)Nc3ccc(OC)cc3)=C(C)Nc3nc(SC)nn32)ccc1O (stereo unspecified),-21.9%,

Structure (SMILES),"activity change, negative = decrease",Potency
Cc1ccc(CSc2nc3cccnc3n2Cc2ccc(C(=O)NC3CC3)cc2)cc1,2.64%,
Cc1cccc(NC(=O)c2cccc(C(F)(F)F)c2)c1,-17.5%,
CCc1ccccc1NC(=O)c1sc2nc3c(cc2c1N)CN(Cc1ccccc1)CC3,-23%,
CCOc1cc(CNC(=O)c2sc3ncnc(N(C)C4CCCCC4)c3c2C)ccc1OC,-2.89%,
COc1cc(NS(=O)(=O)c2cccs2)cc(OC)c1,-14.8%,
CCOC(=O)Cc1csc(NC(=O)Nc2ccccc2)n1,-12.3%,
O=C(O)c1ccc2c(c1)N(Cc1ccc(F)cc1)C(=O)c1ccccc1S2=O (stereo unspecified),0.615%,
CCN(CCCNC(=O)c1ccc(Sc2ccc(C)cc2)c(NC(C)=O)c1)c1cccc(C)c1,-23.8%,
O=C1CN(C(=O)Nc2ccccc2C(F)(F)F)C(c2ccccc2)c2c(sc3c2CCCC3)N1 (stereo unspecified),-4.27%,
O=[N+]([O-])c1ccc(N2CCN(c3ccc(O)cc3)CC2)c(Cl)c1,,14.1 µM [quencher] (active)
COc1cccc(NC(=S)NCc2ccco2)c1,1.26%,
CC(NC(=O)c1cc(Sc2ccc(F)cc2F)nc2ccccc12)c1ccccc1 (stereo unspecified),-10.4%,
COc1ccc(NC(=O)Nc2cccc(-c3noc(C)n3)c2)cc1,-19%,
CC(=O)COc1ccc2c(-c3ccccc3)cc(=O)oc2c1,-1.82%,
CCOC(=O)C1CCCN(C(=O)c2ccc(-n3ccc4ccccc43)s2)C1 (stereo unspecified),-5.78%,
Cc1cccc(NC(=S)NCc2ccc3[nH]c4c(c3c2)CCCC4)c1,,14.1 µM [quencher] (active)
COc1ccc(C(=O)N2CCC(c3nc4ccccc4o3)CC2)cc1,5.71%,
CCCNc1ncnc2c1c(-c1ccccc1)cn2-c1ccc(OCC)cc1,-8.19%,
COC(=O)c1ccc(NC(=O)CCc2c(C)nn(-c3ccc(N4CCCC4)nn3)c2C)cc1,-12.2%,
CC1(C)N=C(SCc2ccccc2Cl)c2ccccc2N1,,12.6 µM [quencher] (active)
CCN1CCN(c2nc(Nc3cc(OC)ccc3OC)nc(Nc3cc(OC)ccc3OC)n2)CC1,,28.2 µM [quencher] (active)
COc1ccc(S(=O)(=O)NC(C)C(=O)Nc2cccc([N+](=O)[O-])c2)cc1 (stereo unspecified),-2.56%,
Cc1cc(C)cc(NC(=S)NCCc2c[nH]c3ccccc23)c1,,15.8 µM [quencher] (active)
COc1cc(OC)cc(C(=O)Nc2ccc3nc(Nc4cccc(C(F)(F)F)c4)cc(C)c3c2)c1,,3.98 µM [quencher] (active)
O=C(Nc1cccc(Cl)c1)Nc1ccccc1NS(=O)(=O)c1cccs1,,11.2 µM [quencher] (active)
CCOc1ccccc1C(=O)NCC(c1ccc(N(C)C)cc1)N1CCCC1 (stereo unspecified),4.45%,

Structure (SMILES),"activity change, negative = decrease",Potency
CN1CCN(C2(CNC(=O)COc3ccc(C(C)(C)C)cc3)CCCCC2)CC1,-8.9%,
COc1ccc(OC)c(Nc2nc(-c3ccc(O)c(O)c3)cs2)c1,,14.1 µM [quencher] (active)
O=[N+]([O-])c1cc(Cl)cc(/C=N/NC(=S)Nc2cc(S(=O)(=O)N3CCOCC3)ccc2Cl)c1O,,8.91 µM [quencher] (active)
COc1ccc(-c2csc(NC(=O)COC(=O)c3ccc(Br)o3)n2)cc1,-17.9%,
Cn1c(C(=O)N2CCC(C(=O)N3CCN(c4ccccc4)CC3)CC2)cc2sccc21,-5.95%,
COc1ccc(NS(=O)(=O)c2cc(NC(=O)CC(=O)c3ccc([N+](=O)[O-])cc3)ccc2C)cc1,,7.94 µM [quencher] (active)
Cn1ccc(NC(=O)Nc2ccc(Cl)cc2)n1,-10.6%,
CNC(=O)c1ccc2nc(NC(C)=O)sc2c1,-4.01%,
COc1ccc(N=C(C)c2sc3ccccc3c2O)cc1,-23.8%,
Cc1cc(NS(=O)(=O)c2ccc3oc(=O)c4ncn(C)c4c3c2)ccc1Br,-23.7%,
CC(C)(C)c1ccc(C(=O)NCCC(=O)NCc2ccco2)cc1,,14.1 µM [quencher] (active)
O=C(NCCc1ccccc1)c1cnc2sc(N3CCCC3)nn2c1=O,3.82%,
Cc1ccccc1CSc1nc2c([nH]c3ccccc32)c(=O)n1C,-4.83%,
NS(=O)(=O)c1ccc(CCNC(=O)Nc2ccc(Cl)cc2)cc1,15.1%,
COc1ccccc1-c1n[nH]c2c1[C@H](C)CC[C@H]2C(C)C,-3.61%,
COc1ccc(Cl)cc1NC(=O)c1sc2nc3c(cc2c1N)CN(C)CC3,,10 µM [quencher] (active)
Cc1cccc(C2CC(=O)Oc3c2c(=O)n(C)c2ccccc32)c1 (stereo unspecified),-11.1%,
COc1ccc(/C=N/NC(=O)c2ccc(Cl)cc2)cc1COC(C)=O,-20.2%,
COc1ncnc2sc3c(c12)CCCC3,6.33%,
Cc1ccc2c(=O)c(C(=O)c3ccc(Cl)cc3)cn(CC(=O)NC3CCCCC3)c2n1,-5.5%,
Oc1ccc(N=Cc2sc3ccccc3c2Cl)cc1,,10 µM [quencher] (active)
CCN(CC)c1ccc2c(Nc3ccccc3)c(C=O)c(=O)oc2c1,-7.21%,
COc1ccccc1-c1c(C)nn2c(C)c(C(C)=O)cnc12,3.82%,
